Measured values taken from publication PMC4336329 (PLoS ONE, 2015).
Out of some 310,000 compounds screened, about 14,000 (4.5%) showed an effect of 50% or more. Effects have a minus sign here. Only a selection was taken, and strong results are over-represented in it overall.
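Further: peak tail current of the secondary pulse compared with the same well before compound.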

The compounds below were run against human ether-à-go-go-related gene (hERG) potassium channel (human, UniProt Q12809) (assay: primary screen, population patch clamp on CHO cells stably expressing hERG; higher = less effect of the substance).
human ether-à-go-go-related gene (hERG) potassium channel, sequence (Q12809 whole entry, looked up): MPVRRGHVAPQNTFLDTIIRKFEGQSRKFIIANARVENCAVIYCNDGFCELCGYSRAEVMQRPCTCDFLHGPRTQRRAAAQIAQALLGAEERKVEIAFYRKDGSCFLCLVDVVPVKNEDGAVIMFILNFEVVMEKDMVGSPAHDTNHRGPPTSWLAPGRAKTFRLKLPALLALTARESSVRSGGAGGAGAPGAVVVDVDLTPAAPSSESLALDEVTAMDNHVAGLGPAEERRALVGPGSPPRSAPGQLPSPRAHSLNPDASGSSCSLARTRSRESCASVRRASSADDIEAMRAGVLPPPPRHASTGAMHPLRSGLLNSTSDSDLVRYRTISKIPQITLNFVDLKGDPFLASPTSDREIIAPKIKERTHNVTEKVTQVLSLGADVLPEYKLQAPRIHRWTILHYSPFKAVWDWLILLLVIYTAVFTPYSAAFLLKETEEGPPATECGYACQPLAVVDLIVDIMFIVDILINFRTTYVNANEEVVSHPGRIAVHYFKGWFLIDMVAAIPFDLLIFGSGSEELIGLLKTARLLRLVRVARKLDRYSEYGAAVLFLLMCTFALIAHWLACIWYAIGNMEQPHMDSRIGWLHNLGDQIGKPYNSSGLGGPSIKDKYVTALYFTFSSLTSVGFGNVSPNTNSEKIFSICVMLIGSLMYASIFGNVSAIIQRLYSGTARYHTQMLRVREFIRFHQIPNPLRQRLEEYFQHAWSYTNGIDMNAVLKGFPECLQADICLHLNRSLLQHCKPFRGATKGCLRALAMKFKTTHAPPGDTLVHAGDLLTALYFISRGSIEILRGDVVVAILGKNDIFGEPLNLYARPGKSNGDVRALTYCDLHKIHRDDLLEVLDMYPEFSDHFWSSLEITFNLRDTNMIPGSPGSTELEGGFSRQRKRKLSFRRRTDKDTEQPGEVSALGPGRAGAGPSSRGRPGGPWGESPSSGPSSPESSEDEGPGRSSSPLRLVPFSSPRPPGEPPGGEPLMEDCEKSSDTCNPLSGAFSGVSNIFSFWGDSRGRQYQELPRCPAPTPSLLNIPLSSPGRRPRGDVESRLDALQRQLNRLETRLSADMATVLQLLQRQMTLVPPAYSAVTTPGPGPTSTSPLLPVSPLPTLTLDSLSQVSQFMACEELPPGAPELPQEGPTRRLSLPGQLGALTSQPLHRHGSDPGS
In the case of `Cc1nn(C(C)C(=O)NCCCN2CCCCC2C)c(=O)c2c1sc1ccccc12` (centres unmarked), the “hERG current change (%, negative = inhibition) at 10uM” value is reported as -5.22%.
For `O=C(COc1ccccc1)Nc1cccc(-c2nc3cc4ccccc4cc3[nH]2)c1`, the “hERG current change (%, negative = inhibition) at 10uM” value was -9.82%.
`COc1ccccc1C(=O)NC1CC2CCC(C1)N2Cc1ccccc1` (centres unmarked) was tested, and the “hERG current change (%, negative = inhibition) at 10uM” value was -20.4%.
With `C/C(=N\NC(=O)c1nc2ccccn2c1C)c1cccc([N+](=O)[O-])c1` the “hERG current change (%, negative = inhibition) at 10uM” value was -23.4%.
For `CCCCCCCCS(=O)C1CCS(=O)(=O)C1` (centres unmarked), the “hERG current change (%, negative = inhibition) at 10uM” value was 4.04%.
In the case of `COc1ccc(-c2oc3ncnc(N)c3c2-c2ccccc2)cc1`, the “hERG current change (%, negative = inhibition) at 10uM” value is reported as 6.52%.
`Cl.OC(CN1C2=NCCN2c2ccccc21)c1ccc2c(c1)OCO2` (centres unmarked) was tested, and the “hERG current change (%, negative = inhibition) at 10uM” value was -63.6%.
`CCN(CC)CCNCc1ccc(Br)cc1OCC(=O)NCc1ccccc1.Cl` was tested, and the “hERG current change (%, negative = inhibition) at 10uM” value was -67.2%.
`O=C(COC(=O)C1=NN(c2ccccc2)C(=O)CC1)Nc1ccc([N+](=O)[O-])cc1C(F)(F)F` was tested, and the “hERG current change (%, negative = inhibition) at 10uM” value was 5.08%.
With `CCOC(=O)c1c(NC(=O)C[n+]2ccc(Cc3ccccc3)cc2)sc(C)c1C.[Cl-]` the “hERG current change (%, negative = inhibition) at 10uM” value was -43.5%.
With `CCOC(=O)C1CCCN(c2nc3ccccc3nc2C(C#N)C(=O)OCCOC)C1` (centres unmarked) the “hERG current change (%, negative = inhibition) at 10uM” value was -66%.
For `Cc1ccc(OCc2nnc(SCC(=O)Nc3ccc4c(c3)OCCO4)n2Cc2ccco2)cc1`, the “hERG current change (%, negative = inhibition) at 10uM” value was 6.31%.
For `Cc1cccn2c(=O)c3cc(C(=O)NCCCOC(C)C)sc3nc12`, the “hERG current change (%, negative = inhibition) at 10uM” value was -6.24%.
`Cc1ccccc1NC(=S)N/N=C1\CC(C)(C)Oc2ccc(O)cc21` was tested, and the “hERG current change (%, negative = inhibition) at 10uM” value was 42.1%.
For `CCOc1ccc(/C=N/N(C)c2ccccc2)cc1OC`, the “hERG current change (%, negative = inhibition) at 10uM” value was 15.8%.
`CN1C(C(=O)NCc2cccc(Br)c2)CC2Cn3c(nc4ccccc43)C21` (centres unmarked) was tested, and the “hERG current change (%, negative = inhibition) at 10uM” value was -67.7%.
For `COc1ccc(/C=C/C(=O)N(C)C2CCS(=O)(=O)C2)cc1OC` (centres unmarked), the “hERG current change (%, negative = inhibition) at 10uM” value was 2.01%.
In the case of `CC(=O)N(Cc1ccco1)Cc1cc2cccc(C)c2n2nnnc12`, the “hERG current change (%, negative = inhibition) at 10uM” value is reported as -3.36%.
`CCOC(=O)C1(Cc2cccc(Cl)c2)CCCN(C(=O)c2cccc(C)n2)C1` (centres unmarked) was tested, and the “hERG current change (%, negative = inhibition) at 10uM” value was -1.76%.
For `COC(=O)CCC(=O)Nc1ccccc1C(=O)Nc1ccccc1`, the “hERG current change (%, negative = inhibition) at 10uM” value was 9.16%.
For `COc1ccc(C2C=C(c3ccccc3)Nc3nc(CCCO)nn32)cc1` (centres unmarked), the “hERG current change (%, negative = inhibition) at 10uM” value was -51.8%.
For `COc1ccc(NC(=O)c2ccc([N+](=O)[O-])o2)cc1`, the “hERG current change (%, negative = inhibition) at 10uM” value was 11.1%.
In the case of `O=C(CSc1nc(NS(=O)(=O)c2ccccc2)cc(=O)[nH]1)Nc1ccccc1C(F)(F)F`, the “hERG current change (%, negative = inhibition) at 10uM” value is reported as 9.04%.
`COc1ccc(C(=O)NNc2cc(C)nc(NNC(=O)c3ccc(OC)cc3)n2)cc1` was tested, and the “hERG current change (%, negative = inhibition) at 10uM” value was 7.94%.
With `CCCCc1ccc(NC(=O)OC)cc1` the “hERG current change (%, negative = inhibition) at 10uM” value was -9.08%.
For `Cc1ccc(C(=O)Nc2cccnc2N2CCN(C)CC2)cc1`, the “hERG current change (%, negative = inhibition) at 10uM” value was -5.47%.
With `O=C(Nc1ccc2oc(-c3ccccc3Cl)nc2c1)c1cncc(Br)c1` the “hERG current change (%, negative = inhibition) at 10uM” value was -8.01%.
With `O=C(NC1CCS(=O)(=O)C1)N1CCCCC1` (centres unmarked) the “hERG current change (%, negative = inhibition) at 10uM” value was 13.2%.
With `OCCC1CN(Cc2c(O)ccc3ccccc23)CCN1CCc1ccccc1` (centres unmarked) the “hERG current change (%, negative = inhibition) at 10uM” value was -27.1%.
With `Cc1cc(Br)ccc1OCCOCCN1CCCC1.O=C(O)C(=O)O` the “hERG current change (%, negative = inhibition) at 10uM” value was -60.7%.
In the case of `Cc1cccc2cc(CN(CC3CCCO3)C(=O)NC3CCCCC3)c(=O)[nH]c12` (centres unmarked), the “hERG current change (%, negative = inhibition) at 10uM” value is reported as -9.99%.
In the case of `CCOC(=O)N1CCC(Nc2ccc3nnc(-c4ccccc4)n3n2)CC1`, the “hERG current change (%, negative = inhibition) at 10uM” value is reported as -82%.
In the case of `COc1cccc(CC2(CO)CCCN(Cc3ccc(OC)c(C)c3OC)C2)c1` (centres unmarked), the “hERG current change (%, negative = inhibition) at 10uM” value is reported as -77.6%.
With `CC(=O)N1CCc2cc(S(=O)(=O)NCCC(=O)Nc3cccc(C)c3C)ccc21` the “hERG current change (%, negative = inhibition) at 10uM” value was 0.058%.
With `O=C(/C=C/c1ccccc1)Nc1ccc(CN2CCOCC2)cc1` the “hERG current change (%, negative = inhibition) at 10uM” value was -62.5%.
With `O=C(N/N=C/c1ccccc1O)C1CC(=O)N(c2ccc(Cl)cc2)C1` (centres unmarked) the “hERG current change (%, negative = inhibition) at 10uM” value was 8.21%.
`Fc1ccc(-n2nnc(-c3ccccc3Cl)n2)cc1` was tested, and the “hERG current change (%, negative = inhibition) at 10uM” value was 12.2%.
In the case of `Cc1ccc(C(=O)N/C(=C\c2ccco2)C(=O)NCCCn2ccnc2)cc1`, the “hERG current change (%, negative = inhibition) at 10uM” value is reported as -64.3%.
`COc1cc(C(=O)OCCCOC(=O)c2cc(OC)c(OC)c(OC)c2)cc(OC)c1OC` was tested, and the “hERG current change (%, negative = inhibition) at 10uM” value was 0.241%.
For `Cc1ccc(S(=O)(=O)N2CCN(C(=O)Cc3ccccc3)CC2)cc1`, the “hERG current change (%, negative = inhibition) at 10uM” value was -26.1%.
`COc1ccc(CC(C)N2CCN(c3ccccc3OC)CC2)cc1OC` (centres unmarked) was tested, and the “hERG current change (%, negative = inhibition) at 10uM” value was -62.1%.
For `Br.CCCCn1c(=N)n(CC(=O)O)c2ccccc21`, the “hERG current change (%, negative = inhibition) at 10uM” value was 22.4%.
With `O=C(CCCn1c(SCc2ccccc2F)nc2ccccc2c1=O)NCC1CCCO1` (centres unmarked) the “hERG current change (%, negative = inhibition) at 10uM” value was -14%.
`CCCN1C2=NCCN2c2cc(C)c(C)cc21.Cl` was tested, and the “hERG current change (%, negative = inhibition) at 10uM” value was -30.7%.
For `Cc1ccc2c(c1)N(CCC(=O)NCCN1CCOCC1)C(=O)CO2`, the “hERG current change (%, negative = inhibition) at 10uM” value was -2.16%.
`COC(=O)c1cc(C(=O)c2cccc(Cl)c2Cl)cn1C` was tested, and the “hERG current change (%, negative = inhibition) at 10uM” value was -43.4%.
With `COc1cc(OC)cc(-c2sc3ccc(OC)cc3c2C#CCCO)c1` the “hERG current change (%, negative = inhibition) at 10uM” value was 10.5%.
In the case of `N=c1c(C(=O)NCCN2CCOCC2)cc2c(=O)n3ccccc3nc2n1CCCN1CCOCC1`, the “hERG current change (%, negative = inhibition) at 10uM” value is reported as -4.43%.
For `COc1ccc(OCC(=O)N/N=C(\C)CC(=O)Nc2ccc(OC)cc2[N+](=O)[O-])cc1`, the “hERG current change (%, negative = inhibition) at 10uM” value was -93.8%.
`CC1CCCCC1NC(=O)CCS(=O)(=O)c1cc2c(cc1Cl)NC(=O)CO2` (centres unmarked) was tested, and the “hERG current change (%, negative = inhibition) at 10uM” value was -30.5%.
With `Cc1ccc(S(=O)(=O)N(C)C)cc1NC(=O)COC(=O)CCC1CCCCC1` the “hERG current change (%, negative = inhibition) at 10uM” value was 2.99%.
For `O=C(O)C[C@H]1c2cc(C(F)(F)F)ccc2S(=O)(=O)N1C1CCCCC1`, the “hERG current change (%, negative = inhibition) at 10uM” value was 30.3%.
For `Cc1ccccc1OCC(=O)NNC=O`, the “hERG current change (%, negative = inhibition) at 10uM” value was 22.9%.
In the case of `CC1(c2nnc(Cc3ccccc3)o2)CC(c2cccnc2)=NO1` (centres unmarked), the “hERG current change (%, negative = inhibition) at 10uM” value is reported as 3.26%.
With `Cc1cc(=S)c2cccc(C)c2[nH]1` the “hERG current change (%, negative = inhibition) at 10uM” value was 9.4%.
In the case of `Cc1ccc(NS(=O)(=O)c2cccc(C(=O)NCC3(N(C)C)CCCCC3)c2)cc1`, the “hERG current change (%, negative = inhibition) at 10uM” value is reported as -22.4%.
